Reference: PubChem BioAssay (NCATS)
A number with no mark means an inactive call. Records with an inconclusive call do not appear. A call without a number means that no potency is given here. Calls of active or inactive are those of the source. Calls come from the whole dose curve; as a rule, active = well fitted curve in the direction sought with a large enough effect; inconclusive = small, poorly fitted or top-dose-only effect, or another doubt; inactive = no such curve, though single readings can be large; an effect the other way counts as inactive or inconclusive.

Legend:
[1] = target: Glutathione peroxidase 1 (Homo sapiens) (UniProt P07203); experiment: Primary qHTS Assay for Inhibitors of Recombinant Selenoprotein Glutathione Peroxidase 1 (GPX1) (AID 1845191); note: nearly all actives have a fitted effect of over 65% in size
Method in brief: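 NADPH consumption tracked by fluorescence at 340/450 nm between t=0 and t=15 min, room temperature. Final mix: 10 nM GPX1, 100 nM glutathione reductase, 1 mM GSH, 0.5 mM NADPH, 0.5 mM cumene hydroperoxide, 0.01% BSA; 30 min compound–enzyme preincubation.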

[2] = target: Phospholipid hydroperoxide glutathione peroxidase GPX4 (Homo sapiens) (UniProt P36969); experiment: Primary qHTS Assay for Inhibitors of Recombinant Selenoprotein Glutathione Peroxidase 4 (GPX4) (AID 1845192); note: nearly all actives have a fitted effect of over 65% in size
Method in brief: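 NADPH consumption followed by fluorescence at 340/450 nm, t=0 and after 15 min at room temperature. Reaction started with cumene hydroperoxide (0.5 mM final) after 30 min compound–GPX4 preincubation; final 200 nM GPX4, 100 nM GR, 1 mM GSH, 0.5 mM NADPH.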

[3] = target: Luciferin 4-monooxygenase (Photinus pyralis) (UniProt P08659); experiment: Primary firefly luciferase (FLuc) qHTS assay for identification of artifact compounds. (AID 1845220); note: nearly all actives have a fitted effect of over 60% in size
Method in brief: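 Compounds sat 15 min at room temperature with 10 uM luciferin and 10 uM ATP (pH 7.6 Tris acetate). Firefly luciferase (10 nM final) was then added, and luminescence was read 5 min later. Data normalized to no-enzyme and DMSO controls were Hill-fitted.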

[4] = Primary fluorescence-based thiol-reactive (MSTI) qHTS assay for identification of artifact compounds. (AID 1845221); note: nearly all actives have a fitted effect of over 65% in size
Method in brief: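 A multi-concentration qHTS design tested compounds against 4 uM MSTI, pH 7.4 phosphate-buffered saline. Plates were protected from light for 1 h at room temperature before imaging fluorescence.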

[5] = tested on: Nanoluciferase (engineered Oplophorus gracilirostris luciferase); experiment: Primary Nanoluciferase (NLuc) qHTS assay for identification of artifact compounds. (AID 1845222)
Method in brief: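 Luminescence from secreted NLuc (filtered, 1:55-diluted S16 cell medium) read 5 min after Nano-Glo substrate; compounds preincubated 15 min, RT. Hill fits of inhibition normalized to DMSO and no-enzyme.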

[6] = Primary redox qHTS assay for identification of artifact compounds. (AID 1845223)
Method in brief: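 Redox-cycling detection via DTT (250 uM final) oxidation coupled to Amplex Red (25 uM)/HRP (250 mU/mL) in HBSS. 15 min preincubation plus 30 min after DTT, room temperature. Ex/Em 525/598 nm; 4-parameter Hill fit against DMSO and 10 uM DA3003.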
Potency is the fitted concentration of half-maximal effect.

Glutathione peroxidase 1 (Homo sapiens), sequence (P07203 whole entry, looked up): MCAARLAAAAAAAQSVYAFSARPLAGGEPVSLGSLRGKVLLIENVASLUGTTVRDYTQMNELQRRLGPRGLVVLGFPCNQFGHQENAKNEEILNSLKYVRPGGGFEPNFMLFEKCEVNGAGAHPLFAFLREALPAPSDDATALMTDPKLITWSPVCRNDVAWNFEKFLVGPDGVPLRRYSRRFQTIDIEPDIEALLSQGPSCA
Phospholipid hydroperoxide glutathione peroxidase GPX4 (Homo sapiens), sequence (P36969 whole entry, looked up): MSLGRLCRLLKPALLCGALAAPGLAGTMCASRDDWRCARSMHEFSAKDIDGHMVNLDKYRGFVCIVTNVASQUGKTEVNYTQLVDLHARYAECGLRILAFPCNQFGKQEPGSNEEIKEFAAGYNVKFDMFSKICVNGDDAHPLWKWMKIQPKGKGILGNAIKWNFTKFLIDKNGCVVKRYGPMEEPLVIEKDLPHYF

Compound	Potency [1]	Potency [2]	Potency [3]	Potency [4]	Potency [5]	Potency [6]
CC(C)n1cnc2c(-c3cnc(N)nc3)nc(N3CCOCC3)nc21	inactive	inactive	inactive	inactive	inactive	inactive
C=C(C)Cn1c(SCC(=O)c2cccs2)nc2sc3c(c2c1=O)CCCC3	inactive	inactive	inactive	inactive	inactive	inactive
CC(=O)O[C@H]1CC[C@]2(C)[C@H]3CC[C@]4(C)Oc5oc(C)cc(=O)c5C[C@H]4[C@]3(C)CC[C@H]2C1(C)C	inactive	inactive	inactive	inactive	inactive	inactive
O=C(NCc1ccccc1-c1ccccc1C(=O)NCCc1ccccn1)OCc1ccccc1	inactive	inactive	inactive	inactive	inactive	inactive
N#Cc1cc(C2=Nc3ccc(Br)cc3NC(=O)C2)ccn1	inactive	inactive	inactive	inactive	inactive	inactive
CC(C)(O)C1CC(=O)C2(C)C(CCC3(C)C(c4ccoc4)OC(=O)C4OC432)C12CCC(=O)OC2 (centres undefined)	inactive	inactive	inactive	inactive	inactive	inactive
C[C@@H](Nc1ncnc2[nH]c(-c3ccc(O)cc3)cc12)c1ccccc1	inactive	inactive	inactive	1.34 µM (active)	inactive	inactive
C[C@@]12C(=O)N(c3ccc(C(=O)Nc4cccc5cccnc45)cc3)C(=O)[C@@H]1[C@@H]1C=C[C@H]2C1	inactive	inactive	inactive	inactive	inactive	inactive
Cc1ccc(C2(C(=O)N3CCC(n4nc(-c5ccccc5)oc4=O)CC3)CC2)cc1	inactive	inactive	inactive	inactive	inactive	inactive
Cc1ccc(OC[C@H](O)[C@H](C)NC(C)C)c2c1CCC2	inactive	inactive	inactive	inactive	inactive	inactive
Cc1[nH]c2ccccc2c1CCNC(=O)c1cccs1	inactive	inactive	inactive	8.44 µM (active)	inactive	inactive
Cn1nc(-c2ccc(C(F)(F)F)cc2)nc2c(=O)n(C)c(=O)nc1-2	25.5 µM (active)	22.7 µM (active)	6.01 µM (active)	2.67 µM (active)	3.01 µM (active)	0.15 µM (active)
C=CCCN1CCC2(CC1)CN(C(=O)c1c(F)cccc1F)c1ccc(Cl)cc12	inactive	inactive	inactive	inactive	inactive	inactive
Cc1cc(C(=O)Cn2cc(C#N)ccc2=O)c(C)n1Cc1ccccc1	inactive	inactive	inactive	inactive	inactive	inactive
O=C(c1c(F)ccc(NS(=O)(=O)N2CC[C@@H](F)C2)c1F)c1c[nH]c2ncc(-c3cnc(C4CC4)nc3)cc12	inactive	inactive	inactive	inactive	inactive	inactive
C=C(CCC1C(C)(O)CCC2C(C)(C)C(O)CCC12C)C(O)CO (centres undefined)	inactive	inactive	inactive	13.1 µM (active)	inactive	inactive
O=C(NCCN1CCN(c2cccc3c2OCCO3)CC1)c1ccc(F)cc1	inactive	inactive	inactive	inactive	inactive	inactive
COc1ccccc1OCCN1CC(COc2cccc3[nH]c4ccccc4c23)OCC1=O (centres undefined)	inactive	inactive	inactive	inactive	inactive	inactive
CC(=O)O[C@@H]1CC[C@@]2(C)C(CC[C@]3(C)C2[C@H](O)C=C2[C@H]4[C@@H](C)[C@H](C)CC[C@]4(C)CC[C@]23C)[C@@]1(C)C(=O)O (some centres undefined)	inactive	inactive	inactive	inactive	inactive	inactive
C=C1CCN([C@H](C)[C@](O)(Cn2cncn2)c2ccc(F)cc2F)CC1	inactive	inactive	inactive	inactive	inactive	inactive
COc1cc([C@H]2O[C@H](c3cc(OC)c4c(c3)OCO4)[C@H](C)[C@H]2C)cc(OC)c1OC	inactive	inactive	inactive	inactive	inactive	inactive
CNC(=O)c1cc(Oc2ccc(NC(=O)c3cccc(C(F)(F)F)c3)cc2)ccn1	inactive	inactive	inactive	inactive	inactive	inactive
CC(C)S(=O)(=O)Nc1ccc(F)c(C(=O)c2c[nH]c3ncc(-c4cccnc4)cc23)c1F	inactive	inactive	inactive	inactive	inactive	inactive
Cc1cc(C(=O)Nc2cc(Oc3ccc4nc(NC(=O)C5CC5)cn4n3)ccc2C)n(C)n1	inactive	25.5 µM (active)	inactive	inactive	inactive	inactive
